Assay results: the supplement of paper PMC3334620
Whole data set: some 33,000 sequences, median “E-score (-0.5 to 0.5)” near -0.0034, cut for the highest 2% near 0.25. This excerpt belongs to a sample that is enriched for the highest values.

The sequences below were run against T1, Yap3 (UniProt P38749) (assay: PBM E-score (8-mer binding enrichment) (E-score (-0.5 to 0.5)); higher = stronger / more preferred TF binding). Settings: protein concentration: 100 nM; construct: GST-full length.
T1 sequence: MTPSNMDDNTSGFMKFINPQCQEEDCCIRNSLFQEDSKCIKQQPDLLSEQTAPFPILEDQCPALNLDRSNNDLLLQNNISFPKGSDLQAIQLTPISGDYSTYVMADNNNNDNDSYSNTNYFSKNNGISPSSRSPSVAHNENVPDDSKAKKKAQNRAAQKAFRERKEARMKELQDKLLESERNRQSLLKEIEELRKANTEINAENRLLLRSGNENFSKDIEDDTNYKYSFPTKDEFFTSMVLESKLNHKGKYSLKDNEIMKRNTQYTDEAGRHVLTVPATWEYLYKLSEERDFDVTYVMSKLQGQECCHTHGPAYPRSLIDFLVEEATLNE
Summary of the method: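 PURExpress in vitro transcription/translation supplied GST-tagged yeast transcription factors, either full-length or DNA-binding domain. Applied at about 100-200 nM to universal all-10-mer Agilent arrays double-stranded by primer extension, the bound protein was detected with fluorescent anti-GST. E-scores, modified Wilcoxon-Mann-Whitney statistics, were given by the Universal PBM Analysis Suite to ungapped eight-base words pooled with their reverse complements after masliner normalisation.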

Sequence | PBM E-score
ACGTGTTG | 0.0914
AATTTACG | 0.239
CTTTAAGA | 0.0783
AATTCGCC | 0.125
ATTGGTTG | 0.118
GGTTCTAA | 0.218
ACAATACG | 0.0668
CTTTGTAA | 0.27
CCGGAAAA | 0.106
AAAAAAAA | 0.244
AAAAAATA | 0.287
AGAAGGCA | -0.115
CGGCATTA | 0.21
AAACGAGT | 0.217
AATACGTC | 0.188
AACCATAT | 0.266
AATATGAT | 0.279
ATTAATAG | 0.228
GAAGAACA | 0.225
TGAAAGCA | 0.254
ATGTAAGA | 0.277
ACGCACGC | 0.262
AGCTACTA | 0.0917
ACCTGCTG | 0.0821

Sequence | PBM E-score
CTTAATAA | 0.275
ATCATCAT | 0.139
AACGGATT | 0.233
GGACATAA | 0.0711
CTGTAGTA | 0.281
ATGTAATG | 0.151
GCGGAAAA | 0.245
AGTAATCA | 0.117
AGTCGACA | 0.0995
TCTAATCA | 0.185
AATGCACG | -0.00779
GATATTCC | 0.12
GCGCACCA | -0.0312
CGATAACA | 0.097
TATATTAA | 0.315
ATGGGAGG | -0.0823
CTTATAAA | 0.187
GGATAATA | 0.0461
TGCGAAAA | 0.0554
CGCGCTTA | 0.265
AAAGTGCT | 0.0686
GAAAATCC | 0.0305
ACAAATTG | 0.173
GTGCCGCA | -0.0486

Sequence | PBM E-score
AAAAATAT | 0.342
AAGGAGCG | 0.00726
GAGCGTCC | -0.223
CTTCGTTC | 0.0138
TAAATAAA | 0.282
ATATCACG | 0.181
AAAGAACC | 0.0747
CGTTGAAC | -0.07
ACCCTGCA | 0.122
AATAATTA | 0.316
CTTTATAC | 0.114
AATATATA | 0.229
CGAGATAA | 0.29
CGTGACAG | -0.154
ATGAAATA | 0.288
TACAGAAA | 0.262
ATTCACAA | 0.294
CTGAAATA | 0.165
CTTGAAAA | 0.161
AAAATTAT | 0.257
AATTCGCG | 0.0991
CCGAGCAA | -0.0253
ACAACAGA | -0.0683
CCAGTGTC | -0.1

Sequence | PBM E-score
GGCGAAAC | 0.0862
ATAATCAG | 0.126
ATTTTTTG | 0.226
TATTACAA | 0.209
CGGACTAG | -0.101
AATGAGAG | -0.0586
CTCAAGAC | -0.133
AAATTTCC | 0.125
GAGAGAAA | 0.0853
CAACCGCG | 0.323
ACGGAAAC | -0.079
CCTAAATA | -0.122
AGTAAGCA | 0.00993
ATGAAAAT | 0.209
AGTATTAG | 0.327
ATACTAGC | 0.0285
AGAGCCCA | -0.112
TTATGAAA | 0.204
AAATAAAT | 0.241
AGACCATA | 0.156
AGTAACTG | 0.0876
AATCATGG | 0.127
